# Laboratory results reported in paper PMC7862700, “An all-to-all approach to the identification of sequence-specific readers for epigenetic DNA modifications on cytosine”.
# What was measured:
# Assay in all cases: DAPPL (digital affinity profiling via proximity ligation, sequencing); 10 mM Tris-HCl pH 7.5, 50 mM NaCl, 1 mM DTT, 4% glycerol, room temperature, 30 min; GST-TFs on glutathione beads, 16-mer random dsDNA library, 0.1% formaldehyde crosslink after washing; high values mean tight binding
# [1] = target: T1, FEV (Homo sapiens, UniProt Q99581 1-238); settings: protein: recombinant; tags: N-terminal GST; dsDNA, one strand shown
# T1 sequence: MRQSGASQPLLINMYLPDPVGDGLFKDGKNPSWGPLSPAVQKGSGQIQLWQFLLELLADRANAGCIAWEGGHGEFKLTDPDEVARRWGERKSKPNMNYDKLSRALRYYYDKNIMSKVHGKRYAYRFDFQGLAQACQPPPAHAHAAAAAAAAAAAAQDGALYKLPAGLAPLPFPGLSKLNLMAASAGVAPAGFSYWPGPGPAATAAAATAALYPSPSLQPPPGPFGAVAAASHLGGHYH
# Summary of the method: (§1)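 Beads coated with glutathione captured GST-fused human transcription factors that had been expressed in yeast, and the factors were then given DNA barcodes and pooled with a tag-only sample. The pools were incubated with 200 nmole of a random double-stranded 16-mer DNA library in Tris/NaCl/DTT/glycerol buffer for 30 min at room temperature, washed, crosslinked with 0.1% formaldehyde and proximity-ligated with BsaI/T4 ligase at 37 °C for 1 h. PCR amplification and Illumina NextSeq500 sequencing came last. Binding signal is each hexamer's read frequency for a factor divided by its frequency for the tag-only sample.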
# [2] = target: ETV5 (Homo sapiens, UniProt P41161 1-510); settings: protein: recombinant; tags: N-terminal GST; dsDNA, one strand shown
# Summary of the method: as §1
# [3] = target: HSF1 (Homo sapiens, UniProt Q00613 1-529); settings: protein: recombinant; tags: N-terminal GST; chain copies: 3; dsDNA, one strand shown
# Summary of the method: as §1
# [4] = target: T2, SPIC (Homo sapiens, UniProt Q8N5J4 1-248); settings: protein: recombinant; tags: N-terminal GST; dsDNA, one strand shown
# T2 sequence: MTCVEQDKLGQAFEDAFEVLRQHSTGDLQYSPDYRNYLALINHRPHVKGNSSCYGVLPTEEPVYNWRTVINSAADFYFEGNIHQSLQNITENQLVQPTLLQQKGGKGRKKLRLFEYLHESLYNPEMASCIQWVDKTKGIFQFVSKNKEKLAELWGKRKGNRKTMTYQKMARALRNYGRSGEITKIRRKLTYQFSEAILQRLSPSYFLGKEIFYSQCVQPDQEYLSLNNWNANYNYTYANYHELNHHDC
# Summary of the method: as §1
# [5] = target: ELF4 (Homo sapiens, UniProt Q99607 1-663); settings: protein: recombinant; tags: N-terminal GST; dsDNA, one strand shown
# Summary of the method: as §1
# [6] = target: T3, ELK4 (Homo sapiens, UniProt P28324-2 1-405); settings: protein: recombinant; tags: N-terminal GST; dsDNA, one strand shown
# T3 sequence: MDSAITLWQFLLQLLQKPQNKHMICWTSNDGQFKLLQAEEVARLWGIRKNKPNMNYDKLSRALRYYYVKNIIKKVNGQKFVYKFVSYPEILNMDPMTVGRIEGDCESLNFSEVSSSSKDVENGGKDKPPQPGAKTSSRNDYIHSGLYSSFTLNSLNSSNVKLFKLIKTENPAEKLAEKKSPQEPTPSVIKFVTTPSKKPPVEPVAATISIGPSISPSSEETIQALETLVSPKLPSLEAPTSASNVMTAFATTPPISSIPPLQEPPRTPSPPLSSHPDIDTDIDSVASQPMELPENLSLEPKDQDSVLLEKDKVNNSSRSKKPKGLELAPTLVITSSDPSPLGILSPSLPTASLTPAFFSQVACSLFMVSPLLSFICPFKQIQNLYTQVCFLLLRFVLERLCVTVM
# Summary of the method: as §1
# [7] = target: T4, ETV2 (Homo sapiens, UniProt O00321 1-342); settings: protein: recombinant; tags: N-terminal GST; dsDNA, one strand shown
# T4 sequence: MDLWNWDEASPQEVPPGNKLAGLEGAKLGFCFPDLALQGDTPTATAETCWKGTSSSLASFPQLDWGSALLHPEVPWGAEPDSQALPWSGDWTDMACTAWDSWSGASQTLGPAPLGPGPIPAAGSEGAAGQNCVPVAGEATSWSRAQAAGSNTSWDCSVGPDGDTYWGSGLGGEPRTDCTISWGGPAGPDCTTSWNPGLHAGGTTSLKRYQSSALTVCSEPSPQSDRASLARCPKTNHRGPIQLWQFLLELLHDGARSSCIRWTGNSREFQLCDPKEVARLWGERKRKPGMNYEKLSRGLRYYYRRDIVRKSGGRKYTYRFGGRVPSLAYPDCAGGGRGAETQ
# Summary of the method: as §1
# [8] = target: T5, ELF3 (Homo sapiens, UniProt P78545 1-371); settings: protein: recombinant; tags: N-terminal GST; dsDNA, one strand shown
# T5 sequence: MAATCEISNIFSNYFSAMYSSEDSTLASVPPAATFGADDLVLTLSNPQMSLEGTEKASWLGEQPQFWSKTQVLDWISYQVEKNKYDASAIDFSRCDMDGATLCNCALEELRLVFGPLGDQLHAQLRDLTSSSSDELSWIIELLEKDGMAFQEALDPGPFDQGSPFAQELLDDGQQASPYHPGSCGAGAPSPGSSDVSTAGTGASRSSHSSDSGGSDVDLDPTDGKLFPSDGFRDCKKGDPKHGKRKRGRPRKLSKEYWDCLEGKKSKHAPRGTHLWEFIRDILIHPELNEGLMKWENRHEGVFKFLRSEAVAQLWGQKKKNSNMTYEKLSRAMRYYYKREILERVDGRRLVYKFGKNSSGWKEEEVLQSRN
# Summary of the method: as §1
# [9] = target: CRX (Homo sapiens, UniProt O43186 1-299); settings: protein: recombinant; tags: N-terminal GST; dsDNA, one strand shown
# Summary of the method: as §1
# [10] = target: ETV1 (Homo sapiens, UniProt P50549 1-477); settings: protein: recombinant; tags: N-terminal GST; dsDNA, one strand shown
# Summary of the method: as §1
# [11] = target: T6, ERF (Homo sapiens, UniProt P50548 1-548); settings: protein: recombinant; tags: N-terminal GST; dsDNA, one strand shown
# T6 sequence: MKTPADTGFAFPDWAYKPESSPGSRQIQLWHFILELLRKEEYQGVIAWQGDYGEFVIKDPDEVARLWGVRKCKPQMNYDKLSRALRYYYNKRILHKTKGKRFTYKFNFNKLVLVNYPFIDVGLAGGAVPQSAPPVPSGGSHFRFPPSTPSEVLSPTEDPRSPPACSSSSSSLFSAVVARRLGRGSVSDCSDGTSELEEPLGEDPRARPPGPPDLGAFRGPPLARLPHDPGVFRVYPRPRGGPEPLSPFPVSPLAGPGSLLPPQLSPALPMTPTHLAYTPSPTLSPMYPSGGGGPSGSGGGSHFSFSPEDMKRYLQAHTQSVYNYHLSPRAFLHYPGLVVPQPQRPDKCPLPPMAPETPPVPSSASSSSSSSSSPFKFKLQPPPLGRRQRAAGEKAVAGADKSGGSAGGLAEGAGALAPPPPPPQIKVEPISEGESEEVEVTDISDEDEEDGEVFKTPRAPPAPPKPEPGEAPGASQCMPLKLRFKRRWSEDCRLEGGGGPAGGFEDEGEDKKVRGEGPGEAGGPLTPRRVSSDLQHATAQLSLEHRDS
# Summary of the method: as §1
# [12] = target: T7, ETV3L (Homo sapiens, UniProt Q6ZN32 1-361); settings: protein: recombinant; tags: N-terminal GST; dsDNA, one strand shown
# T7 sequence: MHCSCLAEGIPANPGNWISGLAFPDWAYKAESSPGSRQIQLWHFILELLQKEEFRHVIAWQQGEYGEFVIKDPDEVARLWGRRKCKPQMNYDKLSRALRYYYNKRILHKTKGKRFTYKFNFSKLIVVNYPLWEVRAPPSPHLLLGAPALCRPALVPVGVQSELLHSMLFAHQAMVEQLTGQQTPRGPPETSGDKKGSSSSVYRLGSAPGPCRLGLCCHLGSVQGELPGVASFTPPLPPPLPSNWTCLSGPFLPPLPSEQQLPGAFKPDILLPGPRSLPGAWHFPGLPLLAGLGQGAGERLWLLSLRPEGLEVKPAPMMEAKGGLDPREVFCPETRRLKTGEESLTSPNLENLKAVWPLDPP
# Summary of the method: as §1
# [13] = target: T8, ETS2 (Homo sapiens, UniProt P15036 1-469); settings: protein: recombinant; tags: N-terminal GST; dsDNA, one strand shown
# T8 sequence: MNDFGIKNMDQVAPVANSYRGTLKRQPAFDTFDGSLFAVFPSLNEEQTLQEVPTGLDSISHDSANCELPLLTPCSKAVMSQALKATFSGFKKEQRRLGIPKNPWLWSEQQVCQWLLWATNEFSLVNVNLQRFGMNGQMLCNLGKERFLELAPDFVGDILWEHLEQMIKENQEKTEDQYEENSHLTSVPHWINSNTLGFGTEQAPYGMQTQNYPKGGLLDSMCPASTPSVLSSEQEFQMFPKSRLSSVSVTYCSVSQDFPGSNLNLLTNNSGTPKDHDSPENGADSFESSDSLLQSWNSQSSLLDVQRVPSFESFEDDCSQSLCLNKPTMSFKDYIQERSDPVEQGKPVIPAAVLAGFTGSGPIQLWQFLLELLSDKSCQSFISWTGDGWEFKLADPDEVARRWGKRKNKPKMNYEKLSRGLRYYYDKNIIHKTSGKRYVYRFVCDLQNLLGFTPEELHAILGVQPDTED
# Summary of the method: as §1
# [14] = target: T9, SPDEF (Homo sapiens, UniProt O95238 1-335); settings: protein: recombinant; tags: N-terminal GST; dsDNA, one strand shown
# T9 sequence: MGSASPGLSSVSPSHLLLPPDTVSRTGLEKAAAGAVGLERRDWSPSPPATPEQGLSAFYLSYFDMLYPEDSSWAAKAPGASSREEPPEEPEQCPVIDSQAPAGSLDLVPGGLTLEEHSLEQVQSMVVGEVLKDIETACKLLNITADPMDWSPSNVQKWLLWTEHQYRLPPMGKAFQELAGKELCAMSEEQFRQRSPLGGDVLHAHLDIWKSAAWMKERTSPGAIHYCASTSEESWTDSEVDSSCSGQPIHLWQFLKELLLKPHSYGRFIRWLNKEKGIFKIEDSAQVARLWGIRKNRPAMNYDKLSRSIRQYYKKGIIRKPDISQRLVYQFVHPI
# Summary of the method: as §1
# [15] = target: T10, ETV7 (Homo sapiens, UniProt Q9Y603 1-341); settings: protein: recombinant; tags: N-terminal GST; dsDNA, one strand shown
# T10 sequence: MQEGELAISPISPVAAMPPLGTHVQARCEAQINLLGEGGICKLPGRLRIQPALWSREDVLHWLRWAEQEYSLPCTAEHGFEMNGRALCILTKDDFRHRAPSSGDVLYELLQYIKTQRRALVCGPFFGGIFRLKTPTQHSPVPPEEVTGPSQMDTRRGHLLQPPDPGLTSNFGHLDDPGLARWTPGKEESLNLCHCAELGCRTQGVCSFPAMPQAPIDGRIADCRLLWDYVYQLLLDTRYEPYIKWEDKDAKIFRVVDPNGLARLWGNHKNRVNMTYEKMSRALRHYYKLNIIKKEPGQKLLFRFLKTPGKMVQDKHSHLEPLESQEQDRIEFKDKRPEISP
# Summary of the method: as §1
# [16] = target: T11, ELF5 (Homo sapiens, UniProt Q9UKW6-2 1-255); settings: protein: recombinant; tags: N-terminal GST; dsDNA, one strand shown
# T11 sequence: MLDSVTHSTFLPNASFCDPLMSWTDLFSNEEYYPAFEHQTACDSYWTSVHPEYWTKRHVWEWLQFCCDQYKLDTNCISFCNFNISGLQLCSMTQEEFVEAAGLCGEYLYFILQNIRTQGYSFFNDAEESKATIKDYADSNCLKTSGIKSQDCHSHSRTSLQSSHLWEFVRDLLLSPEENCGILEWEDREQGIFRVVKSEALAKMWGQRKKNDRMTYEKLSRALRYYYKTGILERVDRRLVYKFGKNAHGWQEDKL
# Summary of the method: as §1
# [17] = target: T12, ETV3 (Homo sapiens, UniProt P41162-2 1-143); settings: protein: recombinant; tags: N-terminal GST; dsDNA, one strand shown
# T12 sequence: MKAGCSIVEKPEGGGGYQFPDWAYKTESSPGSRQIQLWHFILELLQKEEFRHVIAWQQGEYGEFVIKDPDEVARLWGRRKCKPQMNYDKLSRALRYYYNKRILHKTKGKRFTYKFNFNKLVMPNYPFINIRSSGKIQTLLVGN
# Summary of the method: as §1
# [18] = target: ETV6 (Homo sapiens, UniProt P41212 1-452); settings: protein: recombinant; tags: N-terminal GST; dsDNA, one strand shown
# Summary of the method: as §1
# ELF4, sequence (Q99607 whole entry): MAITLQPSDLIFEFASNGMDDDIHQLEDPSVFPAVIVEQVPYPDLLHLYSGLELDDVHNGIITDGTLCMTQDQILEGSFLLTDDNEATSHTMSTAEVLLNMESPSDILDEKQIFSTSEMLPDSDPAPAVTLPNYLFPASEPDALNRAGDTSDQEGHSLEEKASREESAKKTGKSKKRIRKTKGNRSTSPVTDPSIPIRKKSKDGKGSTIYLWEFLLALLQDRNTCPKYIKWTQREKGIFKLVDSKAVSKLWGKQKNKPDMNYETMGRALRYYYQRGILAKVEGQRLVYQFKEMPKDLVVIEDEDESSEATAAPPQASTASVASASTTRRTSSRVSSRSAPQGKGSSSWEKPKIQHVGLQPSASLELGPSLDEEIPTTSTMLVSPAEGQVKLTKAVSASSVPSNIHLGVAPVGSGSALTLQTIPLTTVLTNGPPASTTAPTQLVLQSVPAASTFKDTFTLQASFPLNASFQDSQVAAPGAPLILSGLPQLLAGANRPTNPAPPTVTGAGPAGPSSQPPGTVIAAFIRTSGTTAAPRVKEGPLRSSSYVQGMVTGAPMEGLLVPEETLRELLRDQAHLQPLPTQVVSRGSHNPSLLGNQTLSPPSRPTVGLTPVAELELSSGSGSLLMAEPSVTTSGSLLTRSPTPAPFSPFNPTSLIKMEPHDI
# CRX, sequence (O43186 whole entry): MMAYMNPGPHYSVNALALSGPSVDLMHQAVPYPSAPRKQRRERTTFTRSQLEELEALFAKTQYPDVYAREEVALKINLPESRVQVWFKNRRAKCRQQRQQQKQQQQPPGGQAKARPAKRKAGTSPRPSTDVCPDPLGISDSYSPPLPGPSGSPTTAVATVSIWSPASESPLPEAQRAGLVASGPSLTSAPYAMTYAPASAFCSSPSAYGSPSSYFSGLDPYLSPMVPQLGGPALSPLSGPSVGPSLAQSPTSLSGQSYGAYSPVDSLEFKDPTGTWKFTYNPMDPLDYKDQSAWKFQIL
# ETV5, sequence (P41161 whole entry): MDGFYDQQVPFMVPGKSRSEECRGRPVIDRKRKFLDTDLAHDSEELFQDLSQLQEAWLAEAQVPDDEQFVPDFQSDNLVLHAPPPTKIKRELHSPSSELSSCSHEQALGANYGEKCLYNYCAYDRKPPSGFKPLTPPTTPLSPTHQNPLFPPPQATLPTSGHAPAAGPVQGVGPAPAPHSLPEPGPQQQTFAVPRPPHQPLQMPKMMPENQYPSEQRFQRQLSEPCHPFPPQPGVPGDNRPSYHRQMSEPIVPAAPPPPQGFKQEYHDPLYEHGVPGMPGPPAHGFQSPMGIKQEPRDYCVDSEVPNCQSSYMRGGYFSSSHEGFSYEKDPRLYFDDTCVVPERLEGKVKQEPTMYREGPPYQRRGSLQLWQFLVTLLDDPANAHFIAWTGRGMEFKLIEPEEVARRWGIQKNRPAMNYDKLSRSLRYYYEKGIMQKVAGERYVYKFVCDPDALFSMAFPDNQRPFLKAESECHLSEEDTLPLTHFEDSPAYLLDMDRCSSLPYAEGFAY
# ETV6, sequence (P41212 whole entry): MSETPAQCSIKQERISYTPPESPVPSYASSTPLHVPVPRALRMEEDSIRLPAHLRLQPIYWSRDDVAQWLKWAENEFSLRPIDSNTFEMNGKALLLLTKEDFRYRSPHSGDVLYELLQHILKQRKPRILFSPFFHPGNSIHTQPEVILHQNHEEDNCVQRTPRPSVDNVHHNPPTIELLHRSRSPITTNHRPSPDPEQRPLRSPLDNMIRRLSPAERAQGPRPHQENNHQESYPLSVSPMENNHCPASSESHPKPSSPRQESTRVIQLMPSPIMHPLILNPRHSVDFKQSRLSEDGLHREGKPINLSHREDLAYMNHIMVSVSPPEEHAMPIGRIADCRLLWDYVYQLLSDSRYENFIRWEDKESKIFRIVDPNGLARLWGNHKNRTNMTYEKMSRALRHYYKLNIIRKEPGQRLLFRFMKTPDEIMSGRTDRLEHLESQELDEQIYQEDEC
# HSF1, sequence (Q00613 whole entry): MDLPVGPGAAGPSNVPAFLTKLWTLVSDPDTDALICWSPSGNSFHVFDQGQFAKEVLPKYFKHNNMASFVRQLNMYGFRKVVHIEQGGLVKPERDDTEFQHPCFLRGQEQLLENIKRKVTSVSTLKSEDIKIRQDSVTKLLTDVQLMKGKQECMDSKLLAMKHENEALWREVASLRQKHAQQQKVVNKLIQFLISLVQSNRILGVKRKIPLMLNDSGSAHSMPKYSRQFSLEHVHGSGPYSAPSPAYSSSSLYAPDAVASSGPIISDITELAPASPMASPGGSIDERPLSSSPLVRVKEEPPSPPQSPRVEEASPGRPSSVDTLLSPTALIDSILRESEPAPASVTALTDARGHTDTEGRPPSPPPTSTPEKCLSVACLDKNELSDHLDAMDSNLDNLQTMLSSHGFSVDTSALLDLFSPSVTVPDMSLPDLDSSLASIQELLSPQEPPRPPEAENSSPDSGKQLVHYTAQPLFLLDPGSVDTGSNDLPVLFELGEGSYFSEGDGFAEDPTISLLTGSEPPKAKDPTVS
# ETV1, sequence (P50549 whole entry): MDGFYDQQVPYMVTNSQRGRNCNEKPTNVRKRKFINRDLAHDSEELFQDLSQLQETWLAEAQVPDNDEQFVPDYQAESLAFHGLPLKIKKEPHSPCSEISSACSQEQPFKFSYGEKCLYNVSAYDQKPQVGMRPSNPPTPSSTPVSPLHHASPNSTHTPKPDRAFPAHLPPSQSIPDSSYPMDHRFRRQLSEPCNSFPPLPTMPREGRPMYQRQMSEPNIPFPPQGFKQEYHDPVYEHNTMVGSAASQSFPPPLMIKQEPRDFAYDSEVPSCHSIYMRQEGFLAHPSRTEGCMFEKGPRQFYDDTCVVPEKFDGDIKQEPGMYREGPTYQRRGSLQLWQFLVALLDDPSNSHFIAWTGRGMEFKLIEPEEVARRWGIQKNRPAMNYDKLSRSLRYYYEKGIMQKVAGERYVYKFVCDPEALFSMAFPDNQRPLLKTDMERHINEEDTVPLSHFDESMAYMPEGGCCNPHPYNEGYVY
sequence,measurement,setting,value
TATGCG,binding signal,[1],"1.26 fold enrichment (6-mer frequency, TF over GST control)"
same,binding signal,[2],"1.29 fold enrichment (6-mer frequency, TF over GST control)"
same,binding signal,[3],"1.23 fold enrichment (6-mer frequency, TF over GST control)"
same,binding signal,[4],"1.63 fold enrichment (6-mer frequency, TF over GST control)"
same,binding signal,[5],"1.35 fold enrichment (6-mer frequency, TF over GST control)"
same,binding signal,[6],"1.44 fold enrichment (6-mer frequency, TF over GST control)"
same,binding signal,[7],"1.45 fold enrichment (6-mer frequency, TF over GST control)"
same,binding signal,[8],"1.19 fold enrichment (6-mer frequency, TF over GST control)"
same,binding signal,[9],"1.4 fold enrichment (6-mer frequency, TF over GST control)"
same,binding signal,[10],"1.35 fold enrichment (6-mer frequency, TF over GST control)"
same,binding signal,[11],"1.23 fold enrichment (6-mer frequency, TF over GST control)"
same,binding signal,[12],"1.39 fold enrichment (6-mer frequency, TF over GST control)"
same,binding signal,[13],"1.43 fold enrichment (6-mer frequency, TF over GST control)"
same,binding signal,[14],"1.36 fold enrichment (6-mer frequency, TF over GST control)"
same,binding signal,[15],"1.51 fold enrichment (6-mer frequency, TF over GST control)"
same,binding signal,[16],"1.32 fold enrichment (6-mer frequency, TF over GST control)"
same,binding signal,[17],"1.58 fold enrichment (6-mer frequency, TF over GST control)"
same,binding signal,[18],"1.22 fold enrichment (6-mer frequency, TF over GST control)"
